# PLK1 PBD inh: inhibitors of human PLK1 polo-box domain binding. P53350. Plk1 PBD binding of FITC phosphopeptide, fluorescence polarization. Potency, µM, without a hit: max response, negative = inhibition, most hits filed as inhibitors. hit rate 2.8% among 360,000. AID 720504; note: potency is the fitted concentration of half-maximal effect; series mostly up to about 57 µM; % is set by controls: 0 for no effect and ±100 for the full control effect; nearly all actives have a fitted effect of over 65% in size
# WRN inhibitor: WRN helicase (human) inhibition. Q14191. WRN helicase unwinding, fluorescent forked duplex, kinetic. Potency, µM (top dose mostly 114 µM), for the others: at the top dose activity change, negative = inhibition, usual class: inhibitors. hit rate 0.46% among 360,000. AID 651768; note: potency is the fitted concentration of half-maximal effect; % is set by controls: 0 for no effect and ±100 for the full control effect; nearly all actives have a fitted effect of over 55% in size
#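 Fluorescence dequenching readout, ex 525 nm/em 598 nm, kinetic mode: forked duplex DNA (100 nM final) with adjacent fluorophore and quencher unwound by WRN (20 nM final) with 2 mM ATP. Compound preincubation 15 min, room temperature.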
# VDR inhibitor: vitamin D3 receptor (human) inhibition; AID 504847; VDR-SRC2-3 peptide fluorescence polarization, 2 h; Potency, µM, inactives show max response, negative = inhibition, most hits filed as inhibitors; P11473; hit rate 0.93% among 400,000; note: potency is the fitted concentration of half-maximal effect; % is set by controls: 0 for no effect and ±100 for the full control effect
#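 FP read-out; VDR + SRC2-3 coactivator peptide; 23 nl compound by pintool; 2 h RT incubation; reagents held at 4 deg C, protected from light.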
# TCR act: activators of T cell receptors; Potency, µM (titrated, usually from 9.22 µM), for inactives: at the highest dose activation of IL-2 secretion, actives largely listed as activators; primary human leukocytes, anti-CD3, IL-2 HTRF, 48 h; 330,000 tested, under 10 active; note: % of control where 0% means no effect
#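 48 hr co-incubation of compounds, a-CD3 beads and primary human leukocytes; IL-2 quantified homogeneously by HTRF with anti-IL-2 K and d2 conjugates.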
# FEN1 inh: inhibitors of human flap endonuclease 1. Recombinant FEN1 flap cleavage, fluorescence, 15 min. Potency, µM (series often up to 114 µM), inactives show at the top dose activity change, negative = inhibition, most hits filed as inhibitors. hit rate 0.35% among 390,000; note: potency is the fitted concentration of half-maximal effect; % is set by controls: 0 for no effect and ±100 for the full control effect; nearly all actives have a fitted effect of over 65% in size
# Target sequence (P39748 whole entry, looked up): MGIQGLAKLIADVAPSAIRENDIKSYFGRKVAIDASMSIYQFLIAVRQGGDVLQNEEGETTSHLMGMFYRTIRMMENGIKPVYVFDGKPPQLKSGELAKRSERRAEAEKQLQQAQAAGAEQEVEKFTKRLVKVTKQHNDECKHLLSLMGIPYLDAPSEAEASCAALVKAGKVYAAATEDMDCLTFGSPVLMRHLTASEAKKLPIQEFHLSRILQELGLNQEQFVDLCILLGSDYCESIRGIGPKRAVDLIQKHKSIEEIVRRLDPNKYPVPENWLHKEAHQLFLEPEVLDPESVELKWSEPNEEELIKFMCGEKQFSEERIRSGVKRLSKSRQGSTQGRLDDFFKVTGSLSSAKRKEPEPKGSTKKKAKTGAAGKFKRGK
#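 Nuclease activity of 10 nM FEN1 was measured after 15 min of room-temperature exposure to titrated compounds, by adding 50 nM flap substrate and reading plates at 0 and 15 min.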
# PI5P4K alpha inh: blocks human PI5P4K alpha kinase activity. P48426. PI5P4Kalpha enzyme, ADP-Glo luminescence, 60 min; hits give low values. max response, %. hit rate 1.2% among 330,000; active = max response of -50% or lower; inconclusive = between -30% and -50%; inactive = -30% or higher; note: value at the top dose of about 77 µM; % is set by controls: 0 for no effect and ±100 for the full control effect
#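 Human PI5P4Kalpha with substrate in 0.038 M HEPES pH 7.4, 0.28 mM EGTA, 0.1% CHAPS, 5% DMSO; reaction started with 5 microM ATP (final), 60 min at room temperature. ADP formed read by ADP-Glo luminescence.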
# ADP-Glo interf: interferes with ADP-Glo detection without enzyme present; Potency, µM (doses to about 76.9 µM), without a hit: at the top dose activity change, negative = inhibition, hits mostly inhibitors; AID 743285; shares compounds with PI5P4K alpha inh; ADP-Glo detection counter-screen, luciferase luminescence, no enzyme; 1,100 tested, under 10 active
# Active calls of the source: *; ? = inconclusive; · = no result given; [ ] = dose if it differs, or a comment. Hits are enriched below; roughly 3.7% of the tested compounds scored in any of these assays. Unless noted, calls come from the whole dose curve; as a rule, active = well fitted curve in the direction sought with a large enough effect; inconclusive = small, poorly fitted or top-dose-only effect, or another doubt; inactive = no such curve, though single readings can be large; an effect the other way counts as inactive or inconclusive.
SMILES,PLK1 PBD inh,WRN inhibitor,VDR inhibitor,TCR act,FEN1 inh,PI5P4K alpha inh,ADP-Glo interf
O=C(O)c1ccc(-c2c3nc(c(-c4ccc(C(=O)O)cc4)c4ccc([n-]4)c(-c4ccc(C(=O)O)cc4)c4nc(c(-c5ccc(C(=O)O)cc5)c5ccc2[n-]5)C=C4)C=C3)cc1.[Mn+3],·,·,11%,·,·,·,·
Cc1c(C(=O)O)cccc1-c1ccc(/C=C2\SC(=O)NC2=O)o1,-19%,-4%[11.6 µM],-10%,·,?,-57*,-4%
O=C1CCC(C(=O)Nc2ccc([N+](=O)[O-])cc2)N1 (stereo unspecified),-1%,?,?,0%,4%,-54*,-5%
c1ccc2c(CCNc3ncnc4nc[nH]c34)c[nH]c2c1,-1%,-4%,1%,2%[46.1 µM],-14%,·,-2%
O=c1c2ccccc2cnn1-c1nc2ccccc2[nH]1,-27%,-2%,13%,0%,-16%,-50*,25µM*
c1ccc(-c2cc3nc(NCC4CC4)nc(NCC4CCCCC4)c3s2)cc1,-4%,2%,·,·,·,·,5%
CCc1nnc(NC(=O)C2CCCO2)s1 (stereo unspecified),-11%,6%,14%,-6%,-7%,2,·
CCOC(=O)CS(=O)(=O)c1ccccc1,-2%,-1%,-13%,0%,0%,0,·
Cc1cc2ccccc2nc1SCC(=O)NC1CCCC1,24µM*,-31%,?,-4%,-5%,-65*,6%
O=C(Nc1nc(-c2ccco2)c(-c2ccco2)s1)C1CC(=O)N(c2ccc3c(c2)OCCO3)C1 (stereo unspecified),?,13µM*,?,6%,?,-76*,3%
O=C1CCN(S(=O)(=O)c2ccccc2)C2CCCCC12 (stereo unspecified),?,10%,-20%,-2%,-4%,-11,·
COc1ccc(OC)c([C@@H]2Nc3ccc(C(=O)O)cc3[C@@H]3C=CC[C@@H]32)c1,·,·,3%,·,-20%,·,·
CNC(=S)N(Cc1ccco1)Cc1cc2cc3c(cc2[nH]c1=O)OCCO3,27µM*,?,-22%,3%[46.1 µM],3%,-57*,1%
CCN(CC)S(=O)(=O)c1ccc(C(=O)NCCSc2c(-c3ccc(F)cc3)[nH]c3ccccc23)cc1,·,·,2%,·,-11%,·,·
CCCCNC(=O)CSc1nc(-c2ccc(OC)cc2)cc(C(F)(F)F)n1,·,·,-15%,·,19%,·,·
CS(=O)(=O)Nc1ccc(C2=NN(C(=O)c3ccco3)C(c3ccccc3)C2)cc1 (stereo unspecified),-4%,-9%,-4%,0%[46.1 µM],6%,-51*,3%
Cc1ccc(NC(=O)NC2=NN(c3ccccc3)C(=O)/C2=C2/CCCN2C)cc1,1%,-6%,-7%,5%,10%,8,·
O=C(CCC(=O)c1cccs1)Nc1ccc(N2CCCCC2)cc1,-22%,2%[11.6 µM],3%,6%,1%,-76*,-2%
CCN1CCN(C(c2ccc(SC)cc2)c2c(O)cc(C)n(Cc3ccco3)c2=O)CC1 (stereo unspecified),·,·,-15%,·,-3%,·,·
O=C(O)c1cc([N+](=O)[O-])ccc1NCc1ccccn1,-3%,-9%,-22%,2%,-1%,-14,·
NC(C(=O)O)[C@H](O)C(=O)O (stereo partly specified),·,·,5%,·,·,·,·
COc1ccc(NC(=O)CSc2nnc(-c3ccco3)c(-c3ccco3)n2)cc1OC,?,-27%,3%,-6%,-25%,-52*,-1%
O=C(O)c1ccc(Nc2nc3ccccc3nc2NS(=O)(=O)c2cccs2)cc1,?,0%,-11%,4%,?,?,-8%
Cc1cc(C)c(NC(=O)C2CCN(c3nc4ccccc4n4cccc34)CC2)c(C)c1,·,·,-6%,·,-5%,·,·
O=C(NC1CCCC1)c1ccc2c(=O)n(Cc3ccccc3)c(SCc3ccccc3F)nc2c1,·,·,-3%,·,16%,·,·
SMILES,PLK1 PBD inh,WRN inhibitor,VDR inhibitor,TCR act,FEN1 inh,PI5P4K alpha inh,ADP-Glo interf
CC(C)COc1ccc(CC(=O)NO)cc1,·,·,·,·,1%,·,·
CCC(=O)N1CCc2cc(S(=O)(=O)NCCC(=O)NCc3ccc(OC)cc3)ccc21,·,·,-2%,·,-1%,·,·
Cc1ccc(C(CCN(Cc2ccccc2)C(=O)c2ccco2)c2ccco2)cc1 (stereo unspecified),-26%,?,?,0%[46.1 µM],-4%,-58*,-2%
CCOC(=O)CSc1nc2ccc(NC(=O)CSc3nnnn3Cc3ccccc3)cc2s1,-16%,-17%,-1%,-3%[46.1 µM],7%,-30,-3%
CCOc1ccc(OC(=O)c2c(-c3ccccc3Cl)noc2C)cc1,·,·,-1%,·,7%,·,·
O=c1oc(-c2ccccc2)nc2sc3c(c12)CCC3,-13%,-16%[11.6 µM],-16%,-2%[46.1 µM],4%,-54*,-2%
O=C(Nc1nnc(COc2ccc(Cl)cc2)s1)c1cccs1,2.7µM*,-31%,-14%,4%,13%,-57*,0%
CC(C)(C)c1csc(NC(=O)c2ccncc2)n1,-3%,3%[57.1 µM],19%,-4%,4%,-5,·
NC(=O)c1ccc(-n2c(CCC(=O)O)ccc2-c2cccs2)cc1,-13%,-6%,-19%,3%,-3%,-80*,2%
O=C(N/N=C/c1ccco1)C1CC1,-8%,-15%,-1%,1%[46.1 µM],0%,3,·
O=C(NCCc1ccccc1)C(c1cccs1)N(C(=O)c1csnn1)C1CC1 (stereo unspecified),-9%,8%,-9%,1%,-7%,0,1%
NS(=O)(=O)c1ccc(NC(=O)C2Cc3ccccc3CN2C(=O)c2ccco2)cc1 (stereo unspecified),-28%,?,-10%,-28%,-9%,-87*,3%
Cc1cc(C)cc(NC(=O)Cn2nnc(C(=O)NCc3ccc(F)cc3)c2N)c1,3µM*,-13%,20µM*,-4%,?,-56*,-3%
COCCN(C(=O)COC(=O)c1cc2c(s1)CCCC2)c1c(N)n(Cc2ccccc2)c(=O)[nH]c1=O,-2%,-16%[11.6 µM],-14%,-1%,0%,-56*,-3%
COc1ccccc1NC(=O)CSc1nnc2c3ccccc3n(C(C)C)c2n1,·,·,-5%,·,-22%,·,·
Cc1ccc(NC(=O)c2cccc(C(=O)Nc3ccc(C)cc3C(=O)O)c2)c(C(=O)O)c1,21µM*,-13%[11.6 µM],-3%,4%,?,-83*,3%
CN1C2CCC1/C(=C\c1ccc(F)cc1)C(=O)/C2=C/c1ccc(F)cc1,-15%,1%,?,1%[46.1 µM],-5%,-3,·
CCOc1ccc(Nc2nc(-c3sc(N)nc3C)cs2)cc1,-23%,1%,28%,-6%,6%,-29,-8%
CN(Cc1ccccc1)c1ccc(-c2nc(-c3ccccn3)no2)cc1[N+](=O)[O-],·,·,22%,·,11%,·,·
Cc1ccc(NCC(=O)Nc2ccc(Br)cc2)cc1C,-1%,0%,-5%,·,20%,-3,6%
COc1ccc2[nH]c(=O)c(CN(Cc3nnnn3Cc3ccco3)C3CCCCC3)cc2c1,?,?,79µM*,4%,-13%,-59*,-4%

# Screening results from PubChem.
